Bioassay records from PubChem.
GLP1R cytotox: cytotoxicity counter-screen for GLP-1 receptor inverse agonists. HEK293 cAMP-luciferase reporter cells, luminescence, 24 h. Potency, µM (titrated, usually from 38.3 µM), without a hit: top-dose activity change, negative = inhibition, most hits filed as inhibitors. 0.13% of 410,000 active. AID 624418;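 also: loss of luciferase light is scored as toxicity; % is scaled to controls: 0 for no effect and ±100 for the full control effect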
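Cells in DMEM/10% Nu serum/1% pen-strep, 1536-well format. Pre-incubated 12 h, dosed with 23 nL compound, incubated a further 24 h. Luciferase detection, 12 min at room temp, luminescence.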
Gal4-VP16 FLuc: Gal4-VP16 reporter inhibition counter-screen | Drosophila S2 Gal4-VP16 UAS-luciferase, luminescence, 20 h | Potency, µM (highest dose often 53.6 µM), inactives show at the top dose activity, negative = inhibition, most hits filed as inhibitors | 3.5% of 310,000 active;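 also: Gal4-VP16 expression switched on by copper sulfate through the metallothionein promoter; % is scaled to controls: 0 for no effect and ±100 for the full control effect; nearly all actives have a fitted effect of over 50% in size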
GLP-1R inv ag: acts as inverse agonist at human GLP-1 receptor | 1.6% of 410,000 active | Potency, µM (top dose mostly 38.3 µM), for the others: at the top dose activity change, negative = inhibition, usual class: inhibitors | HEK293 GLP-1R CRE-luciferase, luminescence, 24 h; GLP-1R form is constitutively active | P43220; also: % is scaled to controls: 0 for no effect and ±100 for the full control effect; nearly all actives have a fitted effect of over 55% in size
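Stable HEK293 clone (constitutively active GLP-1R + cAMP-response luciferase); 200 cells/uL plated, 12 h pre-culture, compound 24 hr, 37 deg C/5% CO2; detection reagent 12 min RT; luminescence.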
RORgamma inh: ROR gamma (mouse) transcription inhibition | P51450 | Drosophila S2 Gal4-RORgamma UAS-luciferase reporter, 20 h | Potency, µM (highest dose often 53.6 µM), for the others: at the highest dose activity change, negative = inhibition, usual class: inhibitors | 5.4% of 310,000 active; also: % is scaled to controls: 0 for no effect and ±100 for the full control effect; nearly all actives have a fitted effect of over 60% in size
Target sequence (P51450 whole entry, looked up, the tested form may be a part): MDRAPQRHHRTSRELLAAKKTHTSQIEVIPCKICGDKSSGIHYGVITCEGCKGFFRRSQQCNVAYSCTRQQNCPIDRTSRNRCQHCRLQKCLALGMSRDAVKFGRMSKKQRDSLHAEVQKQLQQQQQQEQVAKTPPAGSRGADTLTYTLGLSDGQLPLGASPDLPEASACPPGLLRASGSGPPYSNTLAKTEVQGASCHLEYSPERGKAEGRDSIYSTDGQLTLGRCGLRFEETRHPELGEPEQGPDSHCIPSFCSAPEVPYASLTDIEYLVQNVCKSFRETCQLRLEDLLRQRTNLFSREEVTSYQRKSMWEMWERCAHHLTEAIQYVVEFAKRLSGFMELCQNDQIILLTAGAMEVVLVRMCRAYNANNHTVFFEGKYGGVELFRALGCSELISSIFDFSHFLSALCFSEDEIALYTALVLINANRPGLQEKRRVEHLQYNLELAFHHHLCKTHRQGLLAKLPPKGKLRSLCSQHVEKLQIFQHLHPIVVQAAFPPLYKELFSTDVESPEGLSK
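Luminescence from a UAS-regulated Photinus luciferase reporter in stably transfected Drosophila Schneider cells is measured; decreased signal marks ROR gamma inhibition. Fusion expression is induced by 700 uM copper sulfate for 20 hr.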
GLP-1R agonist: GLP-1 receptor (human) agonism. P43220. HEK293 GLP-1R CRE-luciferase, luminescence, 4-6 h; cells express a hypersensitive GLP-1R form. Potency, µM (series often up to 45.6 µM), without a hit: at the top dose activation, usual class: activators. 0.007% of 380,000 active. AID 624172; also: % of control where 0% means no effect
An asterisk follows results filed as active; u = inconclusive; x = no result shown; [ ] = dose if it differs, or a comment. Most compounds without a hit are left out; they make up all but 5.9% or so of the library. Calls follow the shape of the dose curve; as a rule, active = well fitted curve in the direction sought with a large enough effect; inconclusive = small, poorly fitted or top-dose-only effect, or another doubt; inactive = no such curve, though single readings can be large; an effect the other way counts as inactive or inconclusive. Potency is read from the fitted curve at half-maximal effect.

SMILES | GLP1R cytotox | Gal4-VP16 FLuc | GLP-1R inv ag | RORgamma inh | GLP-1R agonist
Cc1cc(C)nc(NC(=S)Nc2cccc(Cl)c2Cl)c1 | u | 1.8µM* | u | 0.4µM* | -4%
Cc1nc2ccccc2c(=O)n1/N=C/c1ccccn1 | -13% | -4% | 1% | -5% | -7%
C=CCOc1ccc(CN(C)CC(O)COc2ccc(CCC(C)=O)cc2)cc1 (stereo not drawn) | 8% | -15% | 11µM* | -29% | 4%
CC(=O)Cc1nsc(NC(=O)c2c(-c3ccccc3Cl)noc2C)n1 | -10% | 1% | 7% | 27% | 4%
Cc1ccc(-n2c(Cc3ccccc3)nnc2SCc2nc(-c3cccs3)no2)cc1 | -6% | x | 10µM* | x | x
CC1CCCN(CCCNC(=O)c2cc(Sc3ccc(F)cc3)nc3ccccc23)C1 (stereo not drawn) | u | x | 12% | x | x
O=C(NC(=O)c1ccccc1O)c1ccc(C(F)(F)F)cc1 | 1% | 8.9µM* | 4% | u | 5%
CC(=O)Nc1ccccc1OCC(=O)c1cc(C)n(Cc2cccs2)c1C | -2% | 1.3µM* | 0% | -38% | 10%
CCN(CC)CC(=O)Nc1nc(-c2ccc(Cl)cc2)cs1 | -19% | 20µM* | u | 8.9µM* | 2%
O=C(Nc1nc2ccccc2[nH]1)C1CCC1 | -27% | u | -19% | u | 0%
CN1C(=O)/C(=C/c2ccc(OCc3cccc(F)c3)cc2)NC1=S | -9% | u | -8% | 7.1µM* | -9%
Cc1[nH]n(-c2ccccc2)c(=O)c1C(=O)c1ccc(Cl)cc1 | 0% | 6% | -18% | 11µM* | -2%
Cc1ccc(C)c(OCC(=O)Nc2ccc3c(c2)OCO3)c1C | u | -11% | 7.9µM* | 16% | 7%
C[C@@H]1C[C@@H]([C@@H](C)CC2CC(=O)NC(=O)C2)C(=O)[C@@H](C)C1 | x | 0% | x | 0.22µM* | x
CC(=O)Nc1ccc(NC2=Nc3ccccc3N3C2=Nc2c(c(C)nn2-c2ccccc2)C3c2ccccc2)cc1 (stereo not drawn) | -1% | 0.89µM* | 3% | 0.089µM* | -3%
O=S(=O)(c1ccc(Cl)cc1)c1nnn2c1nc(NCc1ccccc1)c1sccc12 | 4% | x | 3% | x | x
CCn1c(COc2ccc(C)cc2)nc2ccccc21 | 9%[7.66 µM] | u | 18%[7.66 µM] | 8.9µM* | 1%
CC1(C)CC(=O)C2=C(C1)Nc1ccccc1S2 | 12% | -5% | -17% | 29% | 10%
Cc1onc(-c2ccccc2Cl)c1C(=O)NC(=S)Nc1ccc(C(C)C)cc1 | 5% | u | 4µM* | 1.8µM* | -5%
CC(=O)c1c(C)[nH]c(C(=O)OCC(=O)Nc2cc(Cl)ccc2[N+](=O)[O-])c1C | -4% | 16µM* | 21% | u | 2%
CC1(C)COC(c2cccn2Cc2ccc(F)cc2Cl)=N1 | -12% | -7% | u | u | -2%
Cn1c(=O)oc2cc(S(=O)(=O)N3CCCC(C(=O)NCCc4ccc(Cl)cc4)C3)ccc21 (stereo not drawn) | 4% | x | -15% | x | 0%
CCO[C@H]1OC(C(=O)NCc2ccccc2)=C[C@@H](c2ccc(C(F)(F)F)cc2)[C@@H]1CCCO | -1% | -13% | 10µM* | u | -4%
COc1ccc(-c2nnc(NC(=O)c3ccc(S(=O)(=O)N4COCC4(C)C)cc3)o2)cc1 | -9% | 0.4µM* | u | 0.22µM* | -17%
CCC(=O)Nc1ccc(N2CCN(C(=O)c3ccccc3C)CC2)cc1 | -10% | 18% | -12% | 37% | 3%
OC1(c2ccc(Cl)c(C(F)(F)F)c2)CCN(CCCC(c2ccc(F)cc2)c2ccc(F)cc2)CC1 | x | 10µM* | x | 13µM* | -7%
Clc1ccccc1-c1nccc(NCc2ccccc2)n1 | x | 18% | x | 30% | x
COc1ccc(C(=O)Nc2cccc3cccnc23)cc1OC | -3% | -6% | 99% | 34% | u
COc1ccc(CC(=O)NNc2ncnc3c2cnn3-c2ccc(C)cc2)cc1OC | -2% | u | 7% | 6.3µM* | 1%
CCc1cccc(NC(=O)Cn2c(=O)n(CC3CCC(C(=O)NCCc4ccccc4)CC3)c(=O)c3ccccc32)c1 (stereo not drawn) | 1% | x | 6% | x | 0%
